Experiment [1] deals with T1, Muscle, skeletal receptor tyrosine-protein kinase (Homo sapiens) (UniProt O15146).
T1 sequence (whole entry): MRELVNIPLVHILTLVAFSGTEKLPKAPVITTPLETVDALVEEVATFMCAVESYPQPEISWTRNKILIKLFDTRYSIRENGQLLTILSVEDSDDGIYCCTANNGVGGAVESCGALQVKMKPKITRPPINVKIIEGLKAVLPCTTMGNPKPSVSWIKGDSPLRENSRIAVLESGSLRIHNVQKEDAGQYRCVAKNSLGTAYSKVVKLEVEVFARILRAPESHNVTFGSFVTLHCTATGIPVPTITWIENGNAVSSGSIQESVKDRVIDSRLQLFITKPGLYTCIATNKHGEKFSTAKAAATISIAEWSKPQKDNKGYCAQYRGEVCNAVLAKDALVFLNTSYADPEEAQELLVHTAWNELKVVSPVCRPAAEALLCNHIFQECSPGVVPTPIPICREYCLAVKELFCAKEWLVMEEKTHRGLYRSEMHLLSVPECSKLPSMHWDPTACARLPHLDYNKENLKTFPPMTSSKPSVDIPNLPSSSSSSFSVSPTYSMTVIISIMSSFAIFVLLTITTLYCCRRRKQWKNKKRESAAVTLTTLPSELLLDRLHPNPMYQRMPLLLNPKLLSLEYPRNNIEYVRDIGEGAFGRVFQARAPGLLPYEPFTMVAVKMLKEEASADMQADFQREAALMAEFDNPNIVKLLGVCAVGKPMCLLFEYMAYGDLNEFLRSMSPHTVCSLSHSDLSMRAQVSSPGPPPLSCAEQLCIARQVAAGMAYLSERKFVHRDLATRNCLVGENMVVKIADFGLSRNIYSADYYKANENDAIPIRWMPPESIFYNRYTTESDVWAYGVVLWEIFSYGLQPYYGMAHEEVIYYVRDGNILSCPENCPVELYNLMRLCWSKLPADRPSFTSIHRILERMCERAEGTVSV
Conditions: at 1 µM.

For experiment [2], the target named is T1, Muscle, skeletal receptor tyrosine-protein kinase (Homo sapiens). Conditions: at 10 µM.
Experiment [3] has as its target T2, Serine/threonine-protein kinase Nek11 (Homo sapiens) (UniProt Q8NG66).
T2 sequence (whole entry): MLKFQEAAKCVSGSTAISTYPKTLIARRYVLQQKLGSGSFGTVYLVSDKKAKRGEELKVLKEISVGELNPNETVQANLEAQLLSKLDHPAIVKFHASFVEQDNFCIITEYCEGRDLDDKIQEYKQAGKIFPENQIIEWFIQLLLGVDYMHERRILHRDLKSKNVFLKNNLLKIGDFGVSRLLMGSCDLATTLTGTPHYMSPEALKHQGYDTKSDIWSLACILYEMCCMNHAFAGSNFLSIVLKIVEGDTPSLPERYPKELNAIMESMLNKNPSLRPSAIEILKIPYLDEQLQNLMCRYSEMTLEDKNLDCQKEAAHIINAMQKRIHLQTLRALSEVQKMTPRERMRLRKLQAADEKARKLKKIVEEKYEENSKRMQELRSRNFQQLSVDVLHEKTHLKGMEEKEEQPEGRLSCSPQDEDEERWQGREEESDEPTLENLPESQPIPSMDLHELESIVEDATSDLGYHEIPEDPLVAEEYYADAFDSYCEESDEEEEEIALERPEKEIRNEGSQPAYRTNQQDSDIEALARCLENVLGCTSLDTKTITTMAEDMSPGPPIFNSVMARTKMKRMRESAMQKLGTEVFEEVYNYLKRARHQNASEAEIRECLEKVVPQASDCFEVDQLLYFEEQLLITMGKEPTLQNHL
The settings on record: at 1 µM.

The target in experiment [4] is T2, Serine/threonine-protein kinase Nek11 (Homo sapiens). The settings on record: at 10 µM.
Experiment [5] addresses T3, Serine/threonine-protein kinase Nek2 (Homo sapiens) (UniProt P51955).
T3 sequence (whole entry): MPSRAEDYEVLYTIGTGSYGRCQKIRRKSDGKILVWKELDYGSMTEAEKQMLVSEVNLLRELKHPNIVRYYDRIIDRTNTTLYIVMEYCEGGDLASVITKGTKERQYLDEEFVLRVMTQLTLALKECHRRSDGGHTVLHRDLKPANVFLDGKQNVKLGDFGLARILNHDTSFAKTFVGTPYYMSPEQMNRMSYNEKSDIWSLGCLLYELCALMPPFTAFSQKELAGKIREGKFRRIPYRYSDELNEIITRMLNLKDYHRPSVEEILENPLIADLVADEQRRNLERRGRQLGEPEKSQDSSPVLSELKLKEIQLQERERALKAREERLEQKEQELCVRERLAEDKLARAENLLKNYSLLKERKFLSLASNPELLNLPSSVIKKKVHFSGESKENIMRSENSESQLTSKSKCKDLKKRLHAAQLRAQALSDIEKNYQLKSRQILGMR
Conditions: at 1 µM.

Experiment [6] deals with T3, Serine/threonine-protein kinase Nek2 (Homo sapiens). Conditions: at 10 µM.
Experiment [7] concerns the target T4, Serine/threonine-protein kinase Nek3 (Homo sapiens) (UniProt P51956).
T4 sequence (whole entry): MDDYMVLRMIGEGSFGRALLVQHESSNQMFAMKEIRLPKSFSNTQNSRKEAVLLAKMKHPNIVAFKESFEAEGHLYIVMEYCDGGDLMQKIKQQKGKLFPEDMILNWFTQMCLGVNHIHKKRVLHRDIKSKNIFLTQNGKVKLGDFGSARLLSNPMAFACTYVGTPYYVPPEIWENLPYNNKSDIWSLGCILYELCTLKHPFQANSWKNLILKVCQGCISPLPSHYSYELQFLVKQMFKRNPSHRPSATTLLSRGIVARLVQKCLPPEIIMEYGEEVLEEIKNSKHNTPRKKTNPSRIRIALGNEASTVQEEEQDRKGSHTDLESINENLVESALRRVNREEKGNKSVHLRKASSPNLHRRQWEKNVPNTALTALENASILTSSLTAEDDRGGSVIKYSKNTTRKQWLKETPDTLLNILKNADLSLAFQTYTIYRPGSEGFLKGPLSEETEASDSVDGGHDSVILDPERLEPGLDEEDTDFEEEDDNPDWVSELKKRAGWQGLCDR
The settings on record: at 1 µM.

Experiment [8] deals with T4, Serine/threonine-protein kinase Nek3 (Homo sapiens). The settings on record: at 10 µM.
Experiment [9] deals with Serine/threonine-protein kinase tousled-like 2 (Homo sapiens) (UniProt Q86UE8). Conditions: at 1 µM.
The target is the same in experiment [10]. The settings on record: at 10 µM.
The target in experiment [11] is T5, Testis-specific serine/threonine-protein kinase 1 (Homo sapiens) (UniProt Q9BXA7).
T5 sequence (whole entry): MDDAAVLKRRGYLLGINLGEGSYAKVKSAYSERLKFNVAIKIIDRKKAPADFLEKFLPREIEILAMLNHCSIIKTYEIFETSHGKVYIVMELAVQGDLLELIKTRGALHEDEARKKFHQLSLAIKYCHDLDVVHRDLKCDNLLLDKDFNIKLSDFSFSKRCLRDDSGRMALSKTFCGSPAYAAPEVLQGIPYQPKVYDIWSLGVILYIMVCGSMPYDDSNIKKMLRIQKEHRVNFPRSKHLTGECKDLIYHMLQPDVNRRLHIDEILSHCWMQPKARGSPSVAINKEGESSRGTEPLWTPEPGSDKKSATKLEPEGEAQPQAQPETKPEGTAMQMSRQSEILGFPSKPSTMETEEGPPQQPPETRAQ
Conditions: at 1 µM.

The target of experiment [12] is T5, Testis-specific serine/threonine-protein kinase 1 (Homo sapiens). The settings on record: at 10 µM.
Experiment [13] addresses T6, Testis-specific serine/threonine-protein kinase 2 (Homo sapiens) (UniProt Q96PF2).
T6 sequence (whole entry): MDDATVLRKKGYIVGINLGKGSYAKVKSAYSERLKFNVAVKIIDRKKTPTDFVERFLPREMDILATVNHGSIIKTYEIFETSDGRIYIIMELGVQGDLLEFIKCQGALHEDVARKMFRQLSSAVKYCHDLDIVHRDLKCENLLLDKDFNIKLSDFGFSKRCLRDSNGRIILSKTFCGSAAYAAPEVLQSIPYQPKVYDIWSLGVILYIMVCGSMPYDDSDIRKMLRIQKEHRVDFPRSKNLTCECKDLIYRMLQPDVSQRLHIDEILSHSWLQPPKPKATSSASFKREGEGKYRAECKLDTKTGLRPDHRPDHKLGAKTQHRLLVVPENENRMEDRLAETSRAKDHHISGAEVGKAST
The settings on record: at 10 µM.

Experiment [14] concerns the target T7, Tyrosine-protein kinase Tec (Homo sapiens) (UniProt P42680).
T7 sequence (whole entry): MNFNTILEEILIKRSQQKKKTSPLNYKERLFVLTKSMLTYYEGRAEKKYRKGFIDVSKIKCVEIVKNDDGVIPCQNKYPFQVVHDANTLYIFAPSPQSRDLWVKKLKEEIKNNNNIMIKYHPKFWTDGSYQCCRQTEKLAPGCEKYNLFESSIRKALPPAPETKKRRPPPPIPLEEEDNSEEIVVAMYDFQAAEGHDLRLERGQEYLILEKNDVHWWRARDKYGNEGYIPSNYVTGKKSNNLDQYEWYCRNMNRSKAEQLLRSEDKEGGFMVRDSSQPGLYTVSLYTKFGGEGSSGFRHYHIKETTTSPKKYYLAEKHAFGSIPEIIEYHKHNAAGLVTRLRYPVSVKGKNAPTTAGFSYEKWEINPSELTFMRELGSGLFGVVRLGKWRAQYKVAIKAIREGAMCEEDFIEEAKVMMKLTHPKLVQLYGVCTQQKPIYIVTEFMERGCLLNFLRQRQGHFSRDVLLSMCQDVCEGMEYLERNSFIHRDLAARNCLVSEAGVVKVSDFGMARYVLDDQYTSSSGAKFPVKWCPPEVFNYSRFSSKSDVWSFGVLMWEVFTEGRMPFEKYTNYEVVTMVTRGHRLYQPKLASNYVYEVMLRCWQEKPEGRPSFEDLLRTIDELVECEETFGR
Conditions: at 1 µM.

Experiment [15] addresses T7, Tyrosine-protein kinase Tec (Homo sapiens). The settings on record: at 10 µM.
For experiment [16], the target named is Angiopoietin-1 receptor (Homo sapiens) (UniProt Q02763). Conditions: at 1 µM.
Experiment [17] shares this target. Conditions: at 10 µM.
The target in experiment [18] is High affinity nerve growth factor receptor (Homo sapiens) (UniProt P04629). The settings on record: at 1 µM.
For experiment [19] the target is unchanged. Conditions: at 10 µM.
The target in experiment [20] is BDNF/NT-3 growth factors receptor (Homo sapiens) (UniProt Q16620). Conditions: at 1 µM.
BDNF/NT-3 growth factors receptor (Homo sapiens), sequence (Q16620 32-822 limits assumed): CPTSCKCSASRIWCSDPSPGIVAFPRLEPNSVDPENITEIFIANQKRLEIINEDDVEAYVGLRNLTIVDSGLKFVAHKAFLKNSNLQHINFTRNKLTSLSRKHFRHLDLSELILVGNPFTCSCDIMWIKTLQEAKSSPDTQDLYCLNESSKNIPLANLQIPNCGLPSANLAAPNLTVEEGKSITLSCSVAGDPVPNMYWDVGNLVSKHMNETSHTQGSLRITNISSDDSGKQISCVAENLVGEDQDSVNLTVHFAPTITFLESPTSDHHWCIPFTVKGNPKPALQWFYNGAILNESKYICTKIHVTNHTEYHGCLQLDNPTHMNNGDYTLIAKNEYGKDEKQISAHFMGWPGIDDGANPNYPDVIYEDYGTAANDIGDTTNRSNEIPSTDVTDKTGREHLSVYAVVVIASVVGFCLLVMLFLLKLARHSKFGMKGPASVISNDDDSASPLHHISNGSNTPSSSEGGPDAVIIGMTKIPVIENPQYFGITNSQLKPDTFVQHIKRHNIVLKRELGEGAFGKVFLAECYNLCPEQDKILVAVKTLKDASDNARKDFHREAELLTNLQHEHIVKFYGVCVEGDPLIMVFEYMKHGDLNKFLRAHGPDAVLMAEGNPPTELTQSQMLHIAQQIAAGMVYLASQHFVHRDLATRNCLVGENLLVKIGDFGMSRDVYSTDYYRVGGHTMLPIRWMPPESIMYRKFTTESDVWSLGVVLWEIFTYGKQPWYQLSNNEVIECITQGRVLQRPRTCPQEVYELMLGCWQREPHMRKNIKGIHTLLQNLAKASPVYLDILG

High affinity nerve growth factor receptor (Homo sapiens), sequence (P04629 33-796 limits assumed): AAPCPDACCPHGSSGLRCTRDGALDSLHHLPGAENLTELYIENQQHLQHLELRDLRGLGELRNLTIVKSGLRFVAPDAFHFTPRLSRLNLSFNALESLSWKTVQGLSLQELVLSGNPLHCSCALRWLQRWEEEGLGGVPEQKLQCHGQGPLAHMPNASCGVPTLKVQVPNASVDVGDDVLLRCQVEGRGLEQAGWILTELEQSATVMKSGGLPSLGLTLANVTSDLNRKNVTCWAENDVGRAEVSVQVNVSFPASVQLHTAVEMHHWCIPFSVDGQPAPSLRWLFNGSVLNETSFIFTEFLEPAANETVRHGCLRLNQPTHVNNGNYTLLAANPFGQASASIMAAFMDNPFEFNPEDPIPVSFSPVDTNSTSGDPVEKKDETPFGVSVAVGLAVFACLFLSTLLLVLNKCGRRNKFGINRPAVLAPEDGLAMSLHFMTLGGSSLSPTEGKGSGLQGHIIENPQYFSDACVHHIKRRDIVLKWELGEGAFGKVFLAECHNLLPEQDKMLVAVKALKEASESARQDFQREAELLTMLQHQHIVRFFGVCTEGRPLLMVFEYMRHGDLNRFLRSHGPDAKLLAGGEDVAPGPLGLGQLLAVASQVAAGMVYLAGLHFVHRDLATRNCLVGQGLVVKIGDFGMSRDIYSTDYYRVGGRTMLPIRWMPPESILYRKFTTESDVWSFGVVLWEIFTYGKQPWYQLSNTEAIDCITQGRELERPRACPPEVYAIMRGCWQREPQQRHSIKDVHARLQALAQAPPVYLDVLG
Serine/threonine-protein kinase tousled-like 2 (Homo sapiens), sequence (Q86UE8 whole entry, looked up): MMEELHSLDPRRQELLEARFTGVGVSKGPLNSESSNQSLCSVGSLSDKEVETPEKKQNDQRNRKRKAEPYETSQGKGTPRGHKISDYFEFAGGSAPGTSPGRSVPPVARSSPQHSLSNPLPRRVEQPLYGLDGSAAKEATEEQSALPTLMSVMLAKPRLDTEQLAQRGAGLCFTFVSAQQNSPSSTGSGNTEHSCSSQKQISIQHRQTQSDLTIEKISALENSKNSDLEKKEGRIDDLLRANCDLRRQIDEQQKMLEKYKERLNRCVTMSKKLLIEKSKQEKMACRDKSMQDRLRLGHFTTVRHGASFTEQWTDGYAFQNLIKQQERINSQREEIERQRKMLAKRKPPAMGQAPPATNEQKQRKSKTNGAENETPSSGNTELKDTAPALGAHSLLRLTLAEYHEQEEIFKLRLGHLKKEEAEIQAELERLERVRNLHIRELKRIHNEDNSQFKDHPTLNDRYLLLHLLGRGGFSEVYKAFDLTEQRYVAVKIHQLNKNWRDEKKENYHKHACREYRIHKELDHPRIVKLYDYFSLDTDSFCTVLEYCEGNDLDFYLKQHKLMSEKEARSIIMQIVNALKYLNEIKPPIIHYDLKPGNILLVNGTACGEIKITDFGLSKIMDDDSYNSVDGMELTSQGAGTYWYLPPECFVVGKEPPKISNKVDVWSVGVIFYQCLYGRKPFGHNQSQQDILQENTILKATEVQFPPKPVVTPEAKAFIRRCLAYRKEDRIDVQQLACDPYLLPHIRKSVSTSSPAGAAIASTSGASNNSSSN
Angiopoietin-1 receptor (Homo sapiens), sequence (Q02763 whole entry): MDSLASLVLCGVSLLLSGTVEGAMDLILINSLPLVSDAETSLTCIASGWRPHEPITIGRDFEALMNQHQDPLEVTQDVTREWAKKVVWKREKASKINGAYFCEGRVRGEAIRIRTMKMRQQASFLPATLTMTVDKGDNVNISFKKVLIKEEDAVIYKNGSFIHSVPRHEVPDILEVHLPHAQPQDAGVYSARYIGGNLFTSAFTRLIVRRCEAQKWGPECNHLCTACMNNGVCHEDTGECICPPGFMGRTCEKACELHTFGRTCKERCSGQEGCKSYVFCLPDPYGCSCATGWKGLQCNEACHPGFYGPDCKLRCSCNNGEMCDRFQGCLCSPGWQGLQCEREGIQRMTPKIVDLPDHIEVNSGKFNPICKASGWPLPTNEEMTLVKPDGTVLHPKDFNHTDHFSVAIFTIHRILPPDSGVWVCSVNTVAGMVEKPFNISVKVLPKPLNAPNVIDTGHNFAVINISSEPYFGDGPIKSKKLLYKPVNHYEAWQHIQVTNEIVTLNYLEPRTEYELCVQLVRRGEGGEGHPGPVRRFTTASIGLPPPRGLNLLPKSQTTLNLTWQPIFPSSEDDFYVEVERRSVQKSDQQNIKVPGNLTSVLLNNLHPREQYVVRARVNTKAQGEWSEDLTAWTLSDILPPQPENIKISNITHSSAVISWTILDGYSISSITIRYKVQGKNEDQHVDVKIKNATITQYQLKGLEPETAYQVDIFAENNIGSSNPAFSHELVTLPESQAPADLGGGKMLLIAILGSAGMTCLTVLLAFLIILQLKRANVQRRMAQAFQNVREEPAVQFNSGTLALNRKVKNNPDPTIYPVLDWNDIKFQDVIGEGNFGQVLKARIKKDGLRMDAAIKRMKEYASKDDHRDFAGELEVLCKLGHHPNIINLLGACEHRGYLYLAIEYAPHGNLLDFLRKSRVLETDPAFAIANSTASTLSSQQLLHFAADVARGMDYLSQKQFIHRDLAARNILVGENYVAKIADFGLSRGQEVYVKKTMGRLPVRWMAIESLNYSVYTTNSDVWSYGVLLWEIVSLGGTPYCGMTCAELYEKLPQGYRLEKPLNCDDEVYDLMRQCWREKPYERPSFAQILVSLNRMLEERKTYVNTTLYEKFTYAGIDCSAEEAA

For `Cc1ccc(NC2=CC(=O)c3sc(C)nc3C2=O)cc1`, the residual activity in experiment [1] was 90%; in [2] it was 85%; in experiment [3] it was 66%; in experiment [4] it was 75%; in experiment [5], 91%; in experiment [6], 89%. Also, the residual activity turned out to be 81% in experiment [7]; 101% in experiment [8]; 87% in experiment [9]; 84% in experiment [10]; 92% in experiment [11]; 98% in [12]. Further, the residual activity in experiment [13] amounted to 86%; in [14], 85%; in experiment [15], 93%; in experiment [16], 100%; in experiment [17], 99%; in experiment [18], 89%. The residual activity came to 88% in experiment [19] and 102% in [20].
For `CO[C@H]1C[C@@H]2CC[C@@H](C)[C@@](O)(O2)C(=O)C(=O)N2CCCC[C@H]2C(=O)O[C@H]([C@H](C)C[C@@H]2CC[C@@H](O)[C@H](OC)C2)CC(=O)[C@H](C)/C=C(\C)[C@@H](O)[C@@H](OC)C(=O)[C@H](C)C[C@H](C)/C=C/C=C/C=C/1C`, the residual activity in experiment [1] worked out at 87%; in [2], 86%; in [3], 97%; in [4] it was 112%; in experiment [5] it was 83%; in [6], 81%. The residual activity turned out to be 113% in experiment [7]; 64% in experiment [8]; 92% in experiment [9]; 83% in experiment [10]; 86% in experiment [11]; 80% in experiment [12]. For the same molecule, the residual activity in experiment [13] came out at 106%; in experiment [14], 96%; in experiment [15], 90%; in [16], 79%; in [17] it was 96%; in [18] it was 89%. For the same molecule, the residual activity is 41% in experiment [19] and 102% in experiment [20].
For `CO[C@H]1[C@@H](OC)C[C@H](C)[C@@H](OC)C2=CC(=O)C=C(NC(=O)/C(C)=C/C=C/[C@H](OC)[C@@H](OC(N)=O)/C(C)=C/[C@@H]1C)C2=O`, the residual activity in experiment [1] was determined as 104%; in [2] it was 85%; in experiment [3] it was 97%; in experiment [4], 97%; in [5], 95%; in experiment [6], 84%. The residual activity in experiment [7] is 101%; in experiment [8], 76%; in experiment [9], 90%; in [10], 95%; in experiment [11] it was 100%; in experiment [12], 88%. The residual activity in experiment [13] came out at 75%; in experiment [14], 89%; in [15], 84%; in experiment [16] it was 84%; in experiment [17], 76%; in experiment [18], 120%. For the same molecule, the residual activity in [19] turned out to be 118%; in experiment [20], 113%.

The residual activity is the signal under treatment as a percentage of the control signal.

Values taken from ChEMBL document CHEMBL2218924, “A broad activity screen in support of a chemogenomic map for kinase signalling research and drug discovery” (Biochem J, 2013).
